According to PubChem BioAssay:
The source made the active and inactive calls.

molecular target: NADPH oxidase 2 (Homo sapiens) (UniProt P04839); experiment: NOX2-dependent H2O2 signal modulators, primary screen, NOX inhibitor project, cell-based, HEK293-NOX2, PMA-stimulated, Amplex Red fluorescence (AID 1159); conditions: 45 min, higher = more signal, called active from +8 up or from −8 down; note: test concentration not given here
Sequence (P04839 whole entry, looked up): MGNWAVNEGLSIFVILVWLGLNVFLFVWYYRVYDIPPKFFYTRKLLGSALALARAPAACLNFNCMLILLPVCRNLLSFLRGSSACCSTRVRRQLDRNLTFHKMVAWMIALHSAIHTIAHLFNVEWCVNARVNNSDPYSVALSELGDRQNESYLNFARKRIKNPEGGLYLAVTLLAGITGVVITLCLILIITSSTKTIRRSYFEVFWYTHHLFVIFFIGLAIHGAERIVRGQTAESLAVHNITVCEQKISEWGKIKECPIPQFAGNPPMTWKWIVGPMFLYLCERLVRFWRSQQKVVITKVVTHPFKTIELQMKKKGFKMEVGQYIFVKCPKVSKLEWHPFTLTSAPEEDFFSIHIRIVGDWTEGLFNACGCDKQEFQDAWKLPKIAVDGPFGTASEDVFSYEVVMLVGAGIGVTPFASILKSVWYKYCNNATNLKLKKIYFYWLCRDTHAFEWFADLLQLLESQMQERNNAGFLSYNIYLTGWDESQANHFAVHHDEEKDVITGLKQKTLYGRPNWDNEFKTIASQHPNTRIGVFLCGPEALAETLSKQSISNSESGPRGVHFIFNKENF

z-score, inactive:
COc1cc(Cc2cc3c(c(-c4ccccc4)n2)[Si](C(C)C)(C(C)C)OC3)cc(OC)c1OC 1.04
COCCOC(=O)N1C(=O)[C@@]2(c3cc(C#CCC(C(=O)OC)C(=O)OC)ccc31)[C@H](C(N)=O)[C@H]1C(=O)O[C@H](c3ccccc3)[C@H](c3ccccc3)N1[C@@H]2c1ccccc1OCCO 1.02
C[C@@]1([C@@H](NS(=O)(=O)c2cccc3cccnc23)c2ccc(-c3ccccc3)cc2)C[C@H]1C1CCCCC1 0.168
C=C(C(=O)CC[C@@H](OC(=O)c1ccccc1-c1ccccc1C(=O)O)c1ccc(CO)o1)C(C)C 1
CCOC(=O)C1=CCC(c2cccn2C(=O)OC(C)(C)C)N(S(=O)(=O)c2ccc(C)cc2)C1 (stereo unspecified) -0.035
O=C1N(Cc2ccccc2)c2ccccc2C[C@@]12N=C(c1ccc(OCCCO)cc1)O[C@H]2c1ccccc1 1.92
Cc1ccc(S[C@]2(C(=O)NC3CC3)CC(=O)N(C3Cc4ccccc4C3)[C@@H]2c2ccc(CO)cc2I)cc1 1.94
CCc1cccc(NC(=O)O[C@H]2[C@H](OC(=O)Nc3ccccc3-c3ccccc3)[C@H](OC(=O)Nc3ccccc3-c3ccccc3)[C@@H](OC)O[C@@H]2CO)c1 -3.06
CC(C)C[C@H]1NC(=O)CNC(=O)[C@@]23C(=O)N[C@@H](Cc4ccccc4)C2[C@H](C)[C@@]2(C)O[C@H]2C3/C=C/C/C=C\CNC1=O (stereo partly specified) 0.429
C=C(/C=C\CNS(=O)(=O)c1ccc(C)cc1)[C@H](O)[C@H]1CCCN1S(=O)(=O)c1ccccc1[N+](=O)[O-] -0.264
C[C@]1(C(=O)O)c2ccccc2C(=O)N(Cc2cc(C(F)(F)F)cc(C(F)(F)F)c2)[C@H]1c1ccc(CO)cc1 0.803
COC(=O)C(CC#Cc1ccc2c(c1)[C@]1(C(=O)N2)[C@H](c2ccc(OCCO)cc2)N2[C@H](c3ccccc3)[C@H](c3ccccc3)OC(=O)[C@H]2[C@@H]1C(N)=O)C(=O)OC 1.56
CN1C(=O)C2C=CC(C(O)c3ccc(I)cc3)N(N(c3ccccc3)c3ccccc3)C2C1=O (stereo unspecified) 0.461
COc1ccc([Si](C)(C)[C@@H]2[C@@H](CC(=O)N(CCO)Cc3ccccc3)O[C@]3(C(=O)N(Cc4cccc(I)c4)c4ccccc43)[C@H]2C)cc1 -0.953
COc1ccc([Si](C)(C)[C@H]2[C@H](CC(=O)N3CCC[C@H]3CO)O[C@@]3(C(=O)N(Cc4cccc(N5CCCCC5=O)c4)c4ccccc43)[C@@H]2C)cc1 1.45
O=C1C2C=CC(C(O)C3CCCCC3)N(Nc3ccccc3F)C2C(=O)N1c1ccccc1 (stereo unspecified) -2.64
C=C(COC)/C(=C/C[C@@H](OC(C)=O)c1cccc(OCCO)c1)c1cnc2ccccc2c1 -1.21
COC(=O)C1=CC(c2ccc(CO)cc2)=CC(C2CC2)N(Cc2cc3c(cc2Br)OCO3)C=C1C(=O)OC (stereo unspecified) -0.853
O=C/C=C/c1ccc(-c2ccccc2)cc1 0.388
COc1ccc(C(O)C2C=CC3C(=O)N(C)C(=O)C3N2Nc2ccccc2)cc1 (stereo unspecified) -1.26
COCCOC(=O)N1C(=O)[C@@]2(c3cc(C#CCNC(N)=O)ccc31)[C@H](c1ccccc1OCCO)N1[C@H](c3ccccc3)[C@H](c3ccccc3)OC(=O)[C@H]1[C@@H]2C(=O)N1CCCCCCC1 1.39
CC1C2C(CCCO)=CC(C3C(=O)N(C(N)=O)C(=O)C23)N1Cc1cccc(OC(F)(F)F)c1 (stereo unspecified) 0.217
CCCC=C(CCC)[C@@H](NC(=O)c1ccc(C(=O)OC)cc1)c1ccc(C(=O)OC)cc1 -0.542
COc1ccc(C#Cc2ccc3c(c2)[C@]2(C(=O)N3)[C@H](c3ccccc3OCCO)N3[C@H](c4ccccc4)[C@H](c4ccccc4)OC(=O)[C@H]3[C@@H]2C(=O)NC[C@H](O)c2ccccc2)cc1 1.78
C=C(C(=O)CC[C@@H](OC(=O)c1ccccc1-c1ccccc1C(=O)O)c1cccc(OCCO)c1)C(C)C 3.11
C[C@]1(C(=O)NC2CC2)c2ccccc2C(=O)N(Cc2cc(F)cc(C(F)(F)F)c2)[C@H]1c1ccc(CO)cc1 -0.0377
C=C(COC)C(=O)CC[C@H](OC(C)=O)c1ccccc1OCCO -1.57
CCOC(=O)C[C@H]1[C@H](OC(=O)Cc2ccc3c(c2)OCO3)[C@@H](NC(=O)CC(C)C)c2cc(OCCCO)ccc2N1C(=O)c1ccc2ccccc2n1 0.0707
O=C1C[C@@](C(=O)NCC(F)(F)F)(c2ccc([N+](=O)[O-])cc2)[C@@H](c2ccc(CO)cc2I)N1CC12CC3CC(CC(C3)C1)C2 1
COc1cc(CO)cc(I)c1O[C@H]1C=C(C(=O)NCCO)C[C@@H](N(CCN2CCOCC2)C(=O)C2CCCO2)[C@@H]1O (stereo partly specified) -0.842
O=C1C2C=CC(C(O)C(c3ccccc3)c3ccccc3)N(Nc3ccccc3F)C2C(=O)N1c1ccccc1 (stereo unspecified) -1.34
COC(=O)C[C@H]1O[C@]2(C(=O)N(C)c3ccccc32)[C@@H](C)[C@@H]1[Si](C)(C)c1ccccc1 0.767
CC(C)(C)OC(=O)CC[C@]1(C(=O)N2CCOCC2)COC(c2ccc(OCCCO)cc2)=N1 -1.16
C=C(CC1([C@@H](NP(=O)(c2ccccc2)c2ccccc2)[C@H]2C[C@@H]2CCCC)CC1)c1cccc(OC)c1 -0.914
COc1ccc(C(=O)Nc2cccc(CN3C(=O)[C@]4(O[C@H](CC(=O)N(CCO)Cc5ccccc5)[C@@H]([Si](C)(C)c5ccc(OC)cc5)[C@@H]4C)c4ccccc43)c2)cc1 0.936
CC[C@@H](O[Si](C#C[Si](C(C)C)(C(C)C)C(C)C)(C(C)C)C(C)C)c1cn([C@H](CO)Cc2ccccc2)nn1 -0.69
